Rows were chosen to be rich in hits. Some 2.9% of all compounds tested hit in one or more screens of this group.
B2AR ag = activates human beta-2 adrenergic receptor causing internalization. P07550. Am2.2-beta2AR cells, FAP receptor internalization, flow cytometry. response, % (test concentration not listed). 0.43% of 340,000 active;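 active = response above a set limit, near 3 SD of response in nonfluorescent compounds, cut at about 42% in these data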
GRK2 aptamer HTS = inhibitors of human GRK2 displacing RNA aptamer; bead flow cytometry, FAM-aptamer displacement from GRK2; inhibition of aptamer binding, % at 10 µM; 0.59% of 330,000 active; AID 488847; P25098;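 active = inhibition of aptamer binding above 40%, roughly 3 SD of noise, on plates passing a quality check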;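 note: median bead fluorescence of bound FAM aptamer so fluorescent compounds give negative values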
MEKK3 PB1 HTS = MEKK3-MEK5 PB1 interaction, increase or decrease; bead-based flow cytometry, Alexa488-MEK5 binding to MEKK3; actives lie on both sides; 0 = blocked by unlabeled MEK5, 100 = vehicle; binding response (% of control), % at 10 µM; 1.4% of 290,000 active; AID 1529;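 active = binding response more than 3 SD above or below the average of its plate-row segment, actives on both sides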;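 note: Alexa488 bead fluorescence after subtracting the streptavidin-only scavenger bead signal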
Target sequence (Q99759 whole entry, looked up): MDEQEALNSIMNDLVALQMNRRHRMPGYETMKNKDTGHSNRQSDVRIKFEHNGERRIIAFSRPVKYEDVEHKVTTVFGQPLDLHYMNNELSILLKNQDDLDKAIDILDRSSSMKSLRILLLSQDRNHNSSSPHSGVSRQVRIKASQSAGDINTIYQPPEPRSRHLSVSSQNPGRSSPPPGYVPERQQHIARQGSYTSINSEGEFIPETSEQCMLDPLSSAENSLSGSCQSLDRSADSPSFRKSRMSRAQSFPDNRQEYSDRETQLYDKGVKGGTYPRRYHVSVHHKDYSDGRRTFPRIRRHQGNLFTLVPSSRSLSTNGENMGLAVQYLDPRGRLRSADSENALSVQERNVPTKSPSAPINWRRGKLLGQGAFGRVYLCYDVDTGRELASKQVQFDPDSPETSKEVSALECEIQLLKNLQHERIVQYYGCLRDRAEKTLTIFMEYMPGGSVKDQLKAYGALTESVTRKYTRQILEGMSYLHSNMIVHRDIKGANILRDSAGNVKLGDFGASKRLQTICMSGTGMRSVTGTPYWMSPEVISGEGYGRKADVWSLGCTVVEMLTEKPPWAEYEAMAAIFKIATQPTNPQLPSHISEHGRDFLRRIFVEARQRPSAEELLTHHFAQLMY
MEKK2wt PB1 HTS = raises or lowers MEK5 binding to wildtype human MEKK2 PB1 domain | Q9Y2U5 | bead flow cytometry, Alexa488-MEK5 binding to MEKK2 WT; actives lie on both sides | binding response (% of control), % at 10 µM | 1.1% of 290,000 active; in the data active = binding response below about 67% or above about 130%
MEKK2 mut-MEK5 = signal of MEK5 binding to mutant human MEKK2 PB1 domain. percent response, % at 10 µM. bead flow cytometry, Alexa488-MEK5 binding to MEKK2 mutant. 0.35% of 290,000 active. AID 1530; in the data active = percent response above about 24%, passing the limit was not always enough
MEKK2wt confirm = raises or lowers MEK5 binding to wildtype human MEKK2, retest | shares compounds with MEKK3 PB1 HTS | bead flow cytometry, Alexa488-MEK5 binding to MEKK2 WT; actives lie on both sides | binding response (% of control), % at 10 µM | 2.4% of 5,900 active | AID 1892; in the data active = binding response below about 16% or above about 210%; inactive = in between
MEKK2mut confirm = signal of MEK5 binding to mutant human MEKK2, retest. 2% of 5,900 active. shares compounds with MEKK3 PB1 HTS. bead flow cytometry, Alexa488-MEK5 binding to MEKK2 mutant. percent response, % at 10 µM; in the data active = percent response mostly above about 71%, no sharp cut-off; inactive = mostly below about 38%;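 note: higher means compound restores mutant binding toward wildtype level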
MEKK3-MEK5 inh = MEKK3-MEK5 PB1 inhibition, single concentration confirmation; binding response (% of control), % at 10 µM; bead flow cytometry, Alexa488-MEK5 binding to MEKK3; hits give low values; AID 1894; 1.8% of 5,900 active; shares compounds with MEKK3 PB1 HTS;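 active = binding response below 72% of control, or above a set upper limit, though filed actives all read lower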;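 note: lower values mean stronger disruption of MEK5 binding to MEKK3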
Numbers stand for hits; [ ] = dose if it differs, or a comment.

How did CCC(C)(C(=O)NC1CCCCC1)N(C(=O)C1CCC(=O)N1)c1ccc(C)cc1 (configuration not stated) do in these assays?
B2AR ag: inactive; GRK2 aptamer HTS: inactive; MEKK3 PB1 HTS: inactive; MEKK2wt PB1 HTS: inactive; MEKK2 mut-MEK5: inactive

What do the screens show for `COc1cccc(Nc2nc(-c3sc(NC(=O)CC(C)C)nc3C)cs2)c1`?
B2AR ag: inactive; GRK2 aptamer HTS: inactive; MEKK3 PB1 HTS: inactive; MEKK2wt PB1 HTS: inactive; MEKK2 mut-MEK5: inactive

How did COc1ccccc1CNCC(O)(c1ccc(Cl)cc1)c1ccc(Cl)cc1 do in these assays?
B2AR ag: inactive; GRK2 aptamer HTS: inactive; MEKK3 PB1 HTS: inactive; MEKK2wt PB1 HTS: 163; MEKK2 mut-MEK5: inactive; MEKK2wt confirm: inactive; MEKK2mut confirm: inactive; MEKK3-MEK5 inh: inactive

How did O=C(Nc1ccc(Cl)cc1)NC1CCCCC1 do in these assays?
B2AR ag: inactive; GRK2 aptamer HTS: inactive; MEKK3 PB1 HTS: 1.0[inhibitor]; MEKK2wt PB1 HTS: -1.0[inhibitor]; MEKK2 mut-MEK5: inactive; MEKK2wt confirm: inactive; MEKK2mut confirm: inactive; MEKK3-MEK5 inh: inactive

Results for Nc1nnnn1/N=C/c1ccccc1OCc1ccc(Cl)cc1Cl ?
B2AR ag: inactive; GRK2 aptamer HTS: inactive; MEKK3 PB1 HTS: inactive; MEKK2wt PB1 HTS: inactive; MEKK2 mut-MEK5: inactive

How did Cc1ccc(Cl)c(OCC(=O)Nc2cc(S(=O)(=O)N3CCOCC3)ccc2N2CCCC2)c1 do in these assays?
B2AR ag: inactive; GRK2 aptamer HTS: inactive; MEKK3 PB1 HTS: inactive; MEKK2wt PB1 HTS: inactive; MEKK2 mut-MEK5: inactive

Results for COc1cccc(Nc2nc(-c3sc(NC(=O)c4ccccc4)nc3C)cs2)c1 ?
B2AR ag: inactive; MEKK3 PB1 HTS: inactive; MEKK2wt PB1 HTS: 143; MEKK2 mut-MEK5: inactive; MEKK2wt confirm: inactive; MEKK2mut confirm: inactive; MEKK3-MEK5 inh: inactive

How did Cc1cc(C(=O)N/N=C/c2ccc([N+](=O)[O-])cc2)c2ccccc2n1 do in these assays?
B2AR ag: inactive; GRK2 aptamer HTS: inactive; MEKK3 PB1 HTS: inactive; MEKK2wt PB1 HTS: inactive; MEKK2 mut-MEK5: inactive

What do the screens show for `COC(=O)C1(CCSC)NC(c2ccco2)C2C(=O)N(C)C(=O)C21` (configuration not stated)?
B2AR ag: inactive; GRK2 aptamer HTS: inactive; MEKK3 PB1 HTS: 2.0[inhibitor]; MEKK2wt PB1 HTS: 1.0[inhibitor]; MEKK2 mut-MEK5: inactive; MEKK2wt confirm: inactive; MEKK2mut confirm: inactive; MEKK3-MEK5 inh: inactive

What do the screens show for `O=C(Cc1cccc2ccccc12)Nc1ccc(OC(F)F)c(Cl)c1`?
B2AR ag: inactive; GRK2 aptamer HTS: inactive; MEKK3 PB1 HTS: inactive; MEKK2wt PB1 HTS: inactive; MEKK2 mut-MEK5: inactive

Results for Oc1ccc(/C=N/Nc2cc(N3CCOCC3)nc(N3CCOCC3)n2)cc1O ?
B2AR ag: inactive; GRK2 aptamer HTS: inactive; MEKK3 PB1 HTS: inactive; MEKK2wt PB1 HTS: inactive; MEKK2 mut-MEK5: inactive

What do the screens show for `O=C(N/N=C/c1ccc(OC(=O)c2ccccc2)cc1)c1cccc(O)c1`?
B2AR ag: inactive; GRK2 aptamer HTS: inactive; MEKK3 PB1 HTS: 137.0; MEKK2wt PB1 HTS: inactive; MEKK2 mut-MEK5: inactive; MEKK2wt confirm: inactive; MEKK2mut confirm: inactive; MEKK3-MEK5 inh: inactive

How did COCCNC(=O)Cn1c(=O)n(CCCCCC(=O)Nc2ccccc2)c(=O)c2sccc21 do in these assays?
B2AR ag: inactive; MEKK3 PB1 HTS: 135; MEKK2wt PB1 HTS: inactive; MEKK2 mut-MEK5: inactive; MEKK2wt confirm: inactive; MEKK2mut confirm: inactive; MEKK3-MEK5 inh: inactive

How did Cc1ccc2nc(-c3ccc(NC(=S)NC4CC(C)(C)NC(C)(C)C4)cc3)sc2c1 do in these assays?
B2AR ag: inactive; GRK2 aptamer HTS: inactive; MEKK3 PB1 HTS: inactive; MEKK2wt PB1 HTS: 235; MEKK2 mut-MEK5: 74; MEKK2wt confirm: 218; MEKK2mut confirm: 90; MEKK3-MEK5 inh: inactive

Results for C=C1CCN([C@H](C(=O)NCc2ccc(Cl)cc2)C(C)C)S(=O)(=O)c2ccccc21 ?
B2AR ag: inactive; GRK2 aptamer HTS: inactive; MEKK3 PB1 HTS: 80[inhibitor]; MEKK2wt PB1 HTS: inactive; MEKK2 mut-MEK5: inactive; MEKK2wt confirm: inactive; MEKK2mut confirm: inactive; MEKK3-MEK5 inh: inactive
